# Laboratory results from PubChem BioAssay (NCI).
# This is part of a sample that, as a whole, favours compounds with a hit. Of some 79,000 tested, about 15% had one in any assay. Values without a mark were called inactive. Calls of active or inactive are those of the source. Cut-off read from the data, not from the text of the source: active = growth inhibition above about 70%; inactive = the rest.
# Experiments:
# [1] = NCI Yeast Anticancer Drug Screen. Data for the rad50 strain (AID 155);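 note: 0% = growth of vehicle-only cultures of the same strain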; conditions: S. cerevisiae rad50 strain growth inhibition, stronger effect = higher value
# Procedure, shortened: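 Yeast carrying a defined DNA repair defect were exposed to test compounds, and growth was compared with vehicle-treated controls to give percent inhibition.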
# [2] = NCI Yeast Anticancer Drug Screen. Data for the mec2-1 strain (AID 157); conditions: S. cerevisiae mec2-1 strain, stronger effect = higher value
# Procedure, shortened: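 Strain: mec2-1 (DNA repair/cell cycle alteration). Compound exposure, then growth measured; inhibition expressed relative to vehicle.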
# [3] = NCI Yeast Anticancer Drug Screen. Data for the sgs1 mgt1 strain (AID 161);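 note: 0% = growth of cultures given vehicle only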; conditions: S. cerevisiae sgs1 mgt1 strain, stronger effect = higher value
# Procedure, shortened: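 Inhibition of yeast growth, normalised to vehicle-treated controls, is reported for a strain bearing genetic alterations in DNA damage repair.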
# [4] = NCI Yeast Anticancer Drug Screen. Data for the cln2 rad14 strain (AID 165);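 note: 0% = growth equal to vehicle treated cultures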; conditions: S. cerevisiae cln2 rad14 strain, stronger effect = higher value
# Procedure, shortened: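 Compounds are applied to the cln2 rad14 yeast strain, and growth is then compared with that of vehicle-treated cultures to give inhibition.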
# [5] = NCI Yeast Anticancer Drug Screen. Data for the bub3 strain (AID 167); conditions: S. cerevisiae bub3 mutant strain, stronger effect = higher value
# Procedure, shortened: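 Compounds were applied to a genetically altered yeast strain carrying a cell-cycle control defect. Growth inhibition was scored against vehicle-treated controls.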
# [6] = NCI Yeast Anticancer Drug Screen. Data for the mlh1 rad18 strain (AID 175); conditions: S. cerevisiae mlh1 rad18 strain growth inhibition, stronger effect = higher value
# Procedure, shortened: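 Read-out is yeast growth inhibition, calculated against vehicle-only controls. The compound was applied to a strain engineered with DNA damage repair alterations.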
# [7] = at 5.0 µM (retest, dose inferred, filed as 0.5)
# [8] = at 50.0 µM (retest, dose inferred, filed as 5.0)
Structure (SMILES),"growth inhibition [1, 7] [%]","growth inhibition [1, 8]",growth inhibition ([1]; at 50.0 µM),"growth inhibition [2, 7] [%]","growth inhibition [2, 8]",growth inhibition ([2]; at 50.0 µM),"growth inhibition [3, 7] [%]","growth inhibition [3, 8]",growth inhibition ([3]; at 50.0 µM),"growth inhibition [4, 7] [%]","growth inhibition [4, 8]",growth inhibition ([4]; at 50.0 µM),"growth inhibition [5, 7] [%]","growth inhibition [5, 8]",growth inhibition ([5]; at 50.0 µM),"growth inhibition [6, 7] [%]","growth inhibition [6, 8]",growth inhibition ([6]; at 50.0 µM)
CC1CCC2(NC1)OC1CC3[C@@H]4CC=C5C=CCC[C@]5(C)C4CC[C@]3(C)C1C2C (stereo partly specified),-16,97% (active),90.8% (active),4,99% (active),93.1% (active),-4,98% (active),91.6% (active),6,97% (active),90.9% (active),-33,98% (active),90.8% (active),-10,97% (active),89.1% (active)
CC1(c2ccccc2)OC1C(=O)N(c1ccccc1)c1ccccc1 (stereo unspecified),14,99% (active),95.8% (active),18,99% (active),85% (active),12,98% (active),53.3%,15,97% (active),96.7% (active),22,98% (active),92.7% (active),21,97% (active),97.7% (active)
CN(C)CC(O)c1cc(-c2ccc(Cl)cc2)nc2c(Cl)cc(Cl)cc12 (stereo unspecified),11,99% (active),99.2% (active),12,99% (active),99.4% (active),41,99% (active),99.5% (active),9,97% (active),99.3% (active),8,99% (active),99.5% (active),46,99% (active),99.4% (active)
CC(C)(COC(=O)Nc1cccc(Cl)c1)[N+](=O)[O-],2,15%,88.3% (active),-3,6%,5.6%,-1,3%,53.3%,-41,-3%,-33.5%,-1,3%,65.7%,-1,6%,82.6% (active)
COc1cc(/C=C/C(=O)c2ccc(O)c(OC)c2)ccc1O,20,38%,14%,16,29%,47.8%,9,26%,54%,8,27%,34.2%,17,67%,56.1%,18,31%,6.6%
CC12CCC(O)CC1=CCC1C2CCC2(C)c3nc(C#N)c(=N)n(O)c3CC12 (stereo unspecified),12,96% (active),98.5% (active),0,71% (active),98.7% (active),6,93% (active),99.2% (active),4,89% (active),98.5% (active),1,81% (active),98% (active),44,85% (active),99.2% (active)
CN(C)c1ccccc1[CH2][Ga]([Cl])[CH2]c1ccccc1N(C)C,15,96% (active),88.9% (active),-1,98% (active),92.6% (active),13,51%,90.8% (active),16,98% (active),90.3% (active),9,97% (active),91.3% (active),26,98% (active),89.2% (active)
O=c1[nH]cnc2c1ncn2CCc1ccccc1,0,-6%,-11.6%,-6,-2%,-1.55%,-3,-5%,-4.45%,-4,3%,49.1%,0,4%,4.85%,4,-10%,-19.8%
OCC(c1ccccc1)c1ccccc1,24,42%,77.8% (active),2,6%,54.5%,41,34%,76.5% (active),2,9%,-14.2%,39,43%,18%,11,22%,80.2% (active)
C/C(=C/CC1CCC2C3=CCC4CC(O)CCC4(C)C3CCC12C)C(C)C(C)C (stereo unspecified),17,97% (active),98% (active),-4,86% (active),74.3% (active),2,66%,59.1%,0,69%,81.5% (active),-2,97% (active),64.8%,13,89% (active),97.3% (active)
C(=N\Nc1c2ccccc2nc2ccccc12)/c1ccc2c(c1)OCO2,0,97% (active),99.3% (active),7,99% (active),84.8% (active),0,99% (active),99.4% (active),2,89% (active),82% (active),-11,93% (active),99.2% (active),1,98% (active),99.3% (active)
N#CC12CCCC(=O)N1c1ccccc1S2 (stereo unspecified),10,5%,12.9%,-7,10%,7.85%,1,1%,-2.3%,-12,-3%,43.5%,3,1%,-6.8%,14,-2%,-10.2%
